Reference: PubChem BioAssay (NCATS)
Results filed as inconclusive are left out. Activity calls are given as the source filed them. The call rests on the fitted dose curve; in most records, active means well fitted curve in the direction sought with a large enough effect; inconclusive means small, poorly fitted or top-dose-only effect, or another doubt; inactive means no such curve, though single readings can be large; an effect the other way counts as inactive or inconclusive.

Assays:
[1] = molecular target: Arylsulfatase A (Homo sapiens) (UniProt P15289); test: qHTS screen for enhancers of Arylsulfatase A (ASA1): LOPAC Validation Assay (AID 720538); details: ASA enzyme activity, LOPAC qHTS enhancer assay; series mostly up to 57.5 µM; further: potency means the concentration at half of the fitted maximal effect
How it was run: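 SV40-transformed skin fibroblasts from an MLD patient (ASA-I179S) were treated with compounds for 48h at 37 degree C, then lysed with 0.5mM pNCS final substrate for 14h at room temperature; NaOH stop, fluorescence read (Ex=525 nm; Em=598 nm).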

[2] = qHTS for compounds that reverse cellular toxicity of Amyloid beta (A-beta) peptide in yeast: LOPAC Validation Assay (AID 720559); details: yeast expressing A-beta; series mostly up to 46.1 µM
How it was run: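 Yeast cells expressing toxic A-beta were combined with pinned compounds in growth medium and incubated 48 hr at 30 C. Growth was read as absorbance at 600 nm and normalized to DMSO and to an equimolar FeCl3/clioquinol positive control.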

[3] = qHTS for Activators of Parkin Expression: LOPAC Validation Assay (NLuc Reporter) (AID 720572); details: Parkin promoter NanoLuc reporter cells, luminescence; series mostly up to 46.1 µM
How it was run: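 NLuc signal, read 10 min after reagent and following a prior FLuc read, is normalized to DMSO (0) and positive controls (100%). Cells: neuronal Parkin-promoter coincidence reporter line; compounds tested 7-point, 24 h, 37 C, 5% CO2.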

[4] = qHTS for Activators of Parkin Expression: LOPAC Validation Assay (FLuc Reporter) (AID 720573); details: Cell line, PRKN promoter firefly luciferase reporter; series mostly up to 46.1 µM
How it was run: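 Neuronal cell line stably carrying FLuc/NLuc coincidence reporter under Parkin promoter; cells plated 24 h, then compounds added in 7-point dose response for 24 h at 37 C. FLuc luminescence read; normalized to DMSO and positive control (100%).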

Measured: Potency

Arylsulfatase A (Homo sapiens), sequence (P15289 whole entry, looked up): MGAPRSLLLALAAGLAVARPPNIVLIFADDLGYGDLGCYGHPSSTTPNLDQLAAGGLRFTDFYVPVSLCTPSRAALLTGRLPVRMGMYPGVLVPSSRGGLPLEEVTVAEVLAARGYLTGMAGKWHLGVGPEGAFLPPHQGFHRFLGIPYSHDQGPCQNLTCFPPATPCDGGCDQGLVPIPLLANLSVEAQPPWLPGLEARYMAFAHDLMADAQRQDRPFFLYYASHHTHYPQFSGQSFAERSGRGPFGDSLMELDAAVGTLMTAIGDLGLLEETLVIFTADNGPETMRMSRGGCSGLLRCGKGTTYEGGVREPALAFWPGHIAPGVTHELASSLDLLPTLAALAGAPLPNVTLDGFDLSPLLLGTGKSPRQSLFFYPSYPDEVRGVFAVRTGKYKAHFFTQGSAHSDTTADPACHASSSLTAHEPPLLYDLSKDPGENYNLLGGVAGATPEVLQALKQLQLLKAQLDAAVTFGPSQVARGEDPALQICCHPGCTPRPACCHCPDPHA

O=C(O)[C@H]1NCCC[C@H]1C(=O)O
inactive: all assays above

COc1ccccc1N1CCN(CCCCNC(=O)c2ccc3ccccc3c2)CC1
inactive: all assays above

CCc1ccc2c(-c3cccc(Cl)c3)nc(=O)n(CC)c2n1
inactive: all assays above

CNCCNS(=O)(=O)c1cccc2cnccc12
inactive: all assays above

CN(CC[C@@H](Oc1ccc(C(F)(F)F)cc1)c1ccccc1)CC(=O)O
inactive: all assays above

O=C(O)C1=CCCN(CCON=C(c2ccccc2)c2ccccc2)C1
inactive: all assays above

CC(N)=O
inactive: all assays above

CC(C)C[C@H](NC(=O)C1OC1C(=O)O)C(=O)NCCCCN=C(N)N (some centres undefined)
inactive: all assays above

COc1cc2c(CCNC(C)=O)c[nH]c2cc1O
active: [1] 37.9 µM
inactive: all other assays above

N#CC(C#N)=C(N)/C(C#N)=C/c1ccc(O)cc1
inactive: all assays above

NC1(C(=O)O)CC1
inactive: all assays above

CC(C)(CO)Cc1cc(C(C)(C)C)c(O)c(C(C)(C)C)c1
inactive: all assays above

O=C(O)C1CN(CCCP(=O)(O)O)CCN1 (centres undefined)
inactive: all assays above

c1ccc2c(c1)CCC[C@H]2Nc1nc2ccccc2[nH]1
inactive: all assays above

CCCn1c(=O)c2[nH]c(C3CCCC3)nc2n(CCC)c1=O
inactive: all assays above

N[C@@H](CCC(=O)N[C@H](CSN=O)C(=O)NCC(=O)O)C(=O)O
inactive: all assays above

CNCCc1cnc(CCC(c2ccccc2)c2ccccc2)[nH]1
inactive: all assays above

Cn1c(=O)c2[nH]c(-c3ccc(S(=O)(=O)O)cc3)nc2n(C)c1=O
inactive: all assays above

NCCCCN=C(N)N
inactive: all assays above

O=c1cc(-c2ccccc2F)[nH]c2cc3c(cc12)OCO3
inactive: all assays above

Nc1ncnc2c1nc(Br)n2C1OC2COP(=O)(O)O[C@@H]2C1O (some centres undefined)
inactive: all assays above

O=C(O)C1=CCNCC1
inactive: all assays above

CN1CC(O)C(O)C(O)C1CO (centres undefined)
inactive: all assays above

NOCC(=O)O
inactive: all assays above

COc1cc(/C=C(\C#N)C(=O)c2ccc(O)c(O)c2)cc(I)c1O
active: [1] 21.3 µM
inactive: all other assays above

c1ccc2nc(C3=NCCN3)ccc2c1
inactive: all assays above

N[C@@H](Cc1ccc(O)c(I)c1)C(=O)O
inactive: all assays above

NCCCNCCCCNCCCN
inactive: all assays above

CNc1ncnc2c1ncn2[C@H]1C[C@H](OP(=O)(O)O)[C@@H](COP(=O)(O)O)O1
inactive: all assays above

C=CC[C@H](N)C(=O)O
inactive: all assays above

C=CCN1CCc2c(cc(O)c(O)c2Br)[C@@H](c2ccccc2)C1
inactive: all assays above

Nc1ccc(-c2nc3ccc(-c4nc5ccc(N)cc5[nH]4)cc3[nH]2)cc1
active: [1] 6.75 µM
inactive: all other assays above

Cc1nc(N=Nc2ccc(S(=O)(=O)O)cc2S(=O)(=O)O)c(COP(=O)(O)O)c(C=O)c1O
inactive: all assays above

C[C@H]1CC2C3CCC4=CC(=O)C=C[C@]4(C)[C@@]3(Cl)[C@@H](O)C[C@]2(C)[C@@]1(O)C(=O)CO (some centres undefined)
inactive: all assays above

Cc1cccc(C2CN(C)CCc3c2cc(O)c(O)c3Cl)c1 (centres undefined)
inactive: all assays above

CN1Cc2sccc2C(c2ccc(O)c(O)c2)C1 (centres undefined)
inactive: all assays above
